Only some compounds are listed: those with a hit (about 3.8% of all), similar ones and a draw of the others.
Nrf2 inh = Nrf2 qHTS screen for inhibitors. A549 ARE-Fluc reporter, luciferase luminescence, 18-24 h. Potency, µM (titrated, usually from 46 µM), most hits filed as inhibitors. 360,000 compounds, 2.1% hits; further: nearly all actives have a fitted effect of over 60% in size
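A549 ARE_Fluc cells, 5000/well, 5% FBS OPTI-MEM; compounds in dose-response, 18-24 h at 37 °C/5% CO2; CellTiter-Fluor viability read (Ex 405/Em 525), then BugLite luciferase luminescence = Nrf2 activity.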
TGFb inhibitor = qHTS for Inhibitors of TGF-b | HepG2 CAGA-GFP TGF-b/SMAD3 reporter, GFP fluorescence, 18 h; TGF-beta stimulated, 500 pg/mL final | Potency, µM (highest dose often 46.1 µM), most hits filed as inhibitors | 410,000 compounds, 1.2% hits | AID 588855, 2011; further: nearly all actives have a fitted effect of over 65% in size
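HEPG2 CAGA-GFP, 1000 cells/well; 2 h settle, 37 C; cpd via pin tool; TGF-b 500 pg/mL final; 18 h, 37 C; GFP imaging ex488/em500-530; %Activity normalised to -TGF-b and +DMSO controls; CRC fit, curve class.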
ATXN2 expr inh = Primary qHTS for Inhibitors of ATXN expression; HEK-293 ATXN2-luciferase reporter, luminescence, 24 h; Potency, µM (top dose mostly 57 µM), most hits filed as inhibitors; 360,000 compounds, 0.72% hits; AID 1745845, 2022; further: nearly all actives have a fitted effect of over 55% in size
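qHTS (up to 57 uM final) was run with 24 h compound exposure of reporter cells at 37 °C. Each well was multiplexed: SteadyGlo luminescence measured ATXN2-luciferase expression after a fluorogenic Gly-Phe-AFC viability readout (25 uM final).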
HepG2 tox = qHTS for Inhibitors of TGF-b: Cytotox Counterscreen; HepG2 CAGA-GFP viability, ATP luminescence, 18 h; AID 588856, 2011; Potency, µM (highest dose often 46.1 µM), hits mostly cytotoxic; 410,000 compounds, 0.76% hits
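HepG2 CAGA-GFP cells (1000/well, DMEM with 1% FBS) received compound, then TGF-beta at 500 pg/mL final, and were incubated 18 hours at 37 degrees C. Viability was read by CellTiter-Glo luminescence. Media-only wells were set as complete cell-killing and DMSO as no toxicity.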
A549 tox = Nrf2 qHTS screen for inhibitors: counterscreen for cytotoxicity; A549 ARE-Fluc cells, CellTiter-Fluor viability, 18-24 h; Potency, µM (top dose mostly 46 µM), most hits filed as inhibitors; 390,000 compounds, 0.16% hits; AID 504648, 2011
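A549 ARE_Fluc cells in 5% FBS OPTI-MEM were exposed to compounds in concentration-response for 18-24 h at 37 deg C. Viability was read by CellTiter-Fluor fluorescence (Ex 405/Em 525) after 30 min, before the luciferase read.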
ATXN viability = Viability Counterscreen for Primary qHTS for Inhibitors of ATXN expression. S2 cells (HEK-293 line with an ATXN2-luciferase reporter) viability, CellTiter-Fluor protease fluorescence, 24 h. Potency, µM (series often up to 56.7 µM), usual class: cytotoxic. 400,000 compounds, 0.49% hits; further: nearly all actives have a fitted effect of over 40% in size
Each line names hits and unclear results; the compound was inactive in the other large screens; ! = not confirmed by another sample. The call rests on the fitted dose curve; in most records, active means well fitted curve in the direction sought with a large enough effect; inconclusive means small, poorly fitted or top-dose-only effect, or another doubt; inactive means no such curve, though single readings can be large; an effect the other way counts as inactive or inconclusive.

COC(=O)c1ccc(CO/N=C/c2ccccc2OC)cc1	none (no result: ATXN2 expr inh)
O=C(NC(c1cccnc1)C(F)(F)F)c1cc(COc2ccc3c(c2)CCCC3)on1 (stereo unspecified)	Nrf2 inh inconclusive, TGFb inhibitor 11µM, ATXN viability inconclusive
COc1ccccc1Cc1nc2ccccc2nc1SCC(=O)N1CCC(C)CC1	TGFb inhibitor 16µM, ATXN viability inconclusive (no result: Nrf2 inh)
O=C(NCc1ccc(N2CCCC2=O)cc1)c1cc(COc2c(F)cccc2F)on1	none
CC(C)(C)c1ccc2c(c1)OC(C(=O)N/N=C\c1ccncc1)CO2 (stereo unspecified)	HepG2 tox 20µM (no result: ATXN viability)
CCC(Sc1nc2n[nH]c(C)c2c(=N)n1-c1ccc(Br)cc1)C(=O)N(CC)CC (stereo unspecified)	TGFb inhibitor inconclusive, A549 tox inconclusive (no result: Nrf2 inh, ATXN2 expr inh, ATXN viability)
CCN(CC)S(=O)(=O)c1cccc(NC(=O)CNc2cccc(S(=O)(=O)N3CCCC3)c2)c1	Nrf2 inh 26µM, ATXN2 expr inh inconclusive, A549 tox inconclusive, ATXN viability inconclusive
COC(=O)C1=C(c2ccccc2)c2ccccc2S(=O)(=O)N1CC(=O)Nc1ccc(OC)cc1OC	none
C[C@]12CCC(=O)C=C1CC[C@@H]1[C@H]2[C@@H](O)C[C@@]2(C)[C@H]1CC[C@]2(O)C(=O)CO	none (no result: Nrf2 inh, TGFb inhibitor, HepG2 tox, A549 tox, ATXN viability)
CCC(C)COC(=O)C(C#N)c1nc2ccccc2nc1N1CCCCC1 (stereo unspecified)	none
c1nc2nc(Nc3ccc(N4CCOCC4)cc3)nc(NC3CCCCC3)c2[nH]1	ATXN2 expr inh 24µM (no result: Nrf2 inh, TGFb inhibitor, HepG2 tox, A549 tox, ATXN viability)
COc1cc(Nc2nc(SCc3ccccc3F)nc3ccccc23)cc(OC)c1	TGFb inhibitor inconclusive (no result: Nrf2 inh, ATXN2 expr inh, ATXN viability)
CC(=O)c1ccccc1OCC(=O)Nc1cccc(S(=O)(=O)N2CCCC2)c1	Nrf2 inh 13µM, ATXN viability inconclusive (no result: ATXN2 expr inh)
Cc1c(NS(=O)(=O)c2cccc(C(=O)OCC(=O)c3ccc(Cl)cc3)c2)c(=O)n(-c2ccccc2)n1C	none
O=C(CSc1nnc(COc2ccc(Cl)cc2)n1Cc1ccco1)c1ccccc1F	Nrf2 inh 13µM, A549 tox inconclusive
CCn1cc(S(=O)(=O)c2cccc(Cl)c2)c(=O)c2cc(F)c(N3CCN(C)CC3)cc21	A549 tox inconclusive (no result: ATXN2 expr inh, ATXN viability)
COc1cccc(C(=O)NCC2(c3ccc(OC)c(OC)c3)CCCC2)c1	none
O=C(CCC(=O)Nc1ccc(Cl)cc1Cl)N/N=C/c1ccc([N+](=O)[O-])o1	Nrf2 inh 18µM, TGFb inhibitor 11µM, ATXN2 expr inh inconclusive, HepG2 tox 16µM, ATXN viability inconclusive
Cc1ccc(NC(=O)Cn2nnc(-c3ccccc3NC(=O)c3cccs3)n2)cc1	Nrf2 inh inconclusive, A549 tox inconclusive, ATXN viability inconclusive
Cn1c(N2CCOCC2)nc2c1c(=O)n(Cc1ccc(Cl)cc1)c(=O)n2C	Nrf2 inh inconclusive
CCOC(=O)C1CCN(c2ccc(-c3cccs3)nn2)CC1	HepG2 tox 7.08µM
CN1CCN(C(=O)Nc2cccc(Cl)c2)c2cccnc21	TGFb inhibitor 16µM
COc1cc(-c2nc3ccc(C)cn3c2Nc2ccc(Cl)cc2)ccc1O	TGFb inhibitor inconclusive, ATXN2 expr inh inconclusive, HepG2 tox 16µM, A549 tox inconclusive, ATXN viability 16µM
Cc1cc(F)ccc1S(=O)(=O)Nc1ccc2oc3c(c2c1)CC(C)CC3 (stereo unspecified)	Nrf2 inh inconclusive, TGFb inhibitor inconclusive, ATXN2 expr inh inconclusive, ATXN viability 32µM
C=CCn1c2ccccc2c2nnc(SCCCn3c(=O)[nH]c4ccccc43)nc21	Nrf2 inh 13µM, ATXN2 expr inh inconclusive (no result: ATXN viability)
CCOC(=O)Cn1c(=N)n(CCOc2ccc3ccccc3c2)c2ccccc21	TGFb inhibitor 11.2µM, ATXN viability inconclusive
c1cc2c3c(c1)CCC[N+]3(C1CCCCC1)CCC2	none (no result: Nrf2 inh, ATXN2 expr inh, A549 tox, ATXN viability)
c1ccc(CN2CCC(CNc3ncnc4ccccc34)C2)cc1 (stereo unspecified)	Nrf2 inh 21µM
N#Cc1nc(-c2ccc(OCc3ccc(Cl)cc3)cc2)oc1N1CCCC1	none (no result: ATXN2 expr inh, ATXN viability)
O=C(CCS(=O)(=O)c1ccccc1)Nc1nc2cc3c(cc2s1)OCO3	TGFb inhibitor inconclusive
CCCn1nnnc1COc1ccc(C(N)=O)cc1	none
Cc1ccc(S(=O)(=O)Nc2ccccc2/C=N/c2nc3ccccc3n2C(C)C)cc1	TGFb inhibitor inconclusive (no result: ATXN viability)
COCCCNC1=C(Cl)C(=O)c2ccccc2C1=O	Nrf2 inh 26µM, TGFb inhibitor inconclusive, ATXN2 expr inh inconclusive
CN=c1scc(-c2ccc(F)cc2)n1/N=C/c1ccc(O)c(O)c1	Nrf2 inh 20.6µM, TGFb inhibitor inconclusive, ATXN2 expr inh inconclusive, ATXN viability inconclusive
CCN(C(=O)CSc1nc2ccccc2nc1Cc1cccc(OC)c1)c1cccc(C)c1	TGFb inhibitor 16µM (no result: Nrf2 inh, ATXN2 expr inh, ATXN viability)
c1ccc2c(c1)[nH]c1c(NCC3CCCO3)ncnc12 (stereo unspecified)	Nrf2 inh 14.6µM, TGFb inhibitor inconclusive
Cn1c(SCc2ccc(Br)cc2)nc2ccccc2c1=O	Nrf2 inh inconclusive, TGFb inhibitor inconclusive
CCN1CCCC1CN(Cc1cc2ccc(C)cc2[nH]c1=O)C(=S)Nc1ccc(OC)cc1 (stereo unspecified)	TGFb inhibitor inconclusive, HepG2 tox 12.6µM, ATXN viability inconclusive
CN(Cc1ccccc1)C(=O)c1ccc(NC(=O)Cc2cccc(NC(=O)C3CCCN(C(=O)CCc4ccccc4)C3)c2)cc1 (stereo unspecified)	Nrf2 inh 21µM, TGFb inhibitor inconclusive
c1cncc(CNc2ncnc3sccc23)c1	none
O=C(Nc1ccccc1)C1CCN(c2nccs2)CC1	none
COC(=O)c1[nH]c2ccccc2c1NC(=O)CN1CCN(c2cccc(OC)c2)C(C)C1 (stereo unspecified)	Nrf2 inh 26µM, ATXN2 expr inh inconclusive
Cc1cc(S(=O)(=O)Nc2ccc3oc4c(c3c2)CCCC4)ccc1Cl	Nrf2 inh inconclusive, TGFb inhibitor 16µM, ATXN2 expr inh inconclusive, ATXN viability inconclusive
COc1ccc(CNc2nc(S(=O)(=O)c3ccccc3)c(Cl)s2)cc1OC	Nrf2 inh 14.6µM, TGFb inhibitor inconclusive, ATXN2 expr inh inconclusive

Screens from PubChem BioAssay.
